Data taken from PubChem BioAssay (NCI).
About 79,000 compounds went through this panel and 15% of them were active in at least one assay; those are over-represented in the sample as a whole. Activity calls are given as the source filed them. Cut-off read from the data, not from the text of the source: active = growth inhibition above about 70%; inactive = the rest.

How the values were obtained:
[1] = NCI Yeast Anticancer Drug Screen. Data for the rad52 strain (AID 147);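 note: 0% = growth of vehicle-treated control cultures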; details: S. cerevisiae rad52 mutant growth inhibition, active compounds read high
In short: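 Yeast strain carrying a DNA damage repair alteration was exposed to test compounds. Growth inhibition was measured relative to vehicle-treated controls.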

[2] = NCI Yeast Anticancer Drug Screen. Data for the wt1 strain (AID 149);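 note: 0% = growth of vehicle-treated wt1 cultures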; details: S. cerevisiae wt1 strain (SPY 50644) growth inhibition, active compounds read high
In short: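 Growth inhibition read against vehicle controls after compound exposure of the wt1 yeast strain.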

[3] = NCI Yeast Anticancer Drug Screen. Data for the rad50EPP+ strain (AID 151);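 note: 0% = growth of vehicle-treated control cultures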; details: S. cerevisiae rad50 mutant strain, active compounds read high
In short: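 Yeast strain carrying rad50 alteration (rad50EPP+) exposed to compounds; growth inhibition measured relative to vehicle-treated controls.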

[4] = NCI Yeast Anticancer Drug Screen. Data for the rad50 strain (AID 155);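 note: 0% = growth of vehicle-only cultures of the same strain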; details: S. cerevisiae rad50 strain growth inhibition, active compounds read high
In short: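 Readout: growth inhibition relative to vehicle-treated cultures. Compound exposure was carried out in a genetically defined yeast strain deficient in DNA damage repair.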

[5] = NCI Yeast Anticancer Drug Screen. Data for the mec2-1 strain (AID 157); details: S. cerevisiae mec2-1 strain, active compounds read high
In short: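 mec2-1 yeast strain, carrying an alteration in DNA damage repair or cell cycle control, was exposed to compounds; growth inhibition was measured relative to vehicle-treated controls.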

[6] = NCI Yeast Anticancer Drug Screen. Data for the rad14 strain (AID 159);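 note: 0% = growth of vehicle-treated control cultures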; details: S. cerevisiae rad14 strain growth inhibition, active compounds read high
In short: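 Growth inhibition vs vehicle controls; genetically altered yeast strain (DNA damage repair defect) treated with test compounds.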

[7] = NCI Yeast Anticancer Drug Screen. Data for the sgs1 mgt1 strain (AID 161);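 note: 0% = growth of cultures given vehicle only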; details: S. cerevisiae sgs1 mgt1 strain, active compounds read high
In short: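 Yeast cells carrying a defined DNA-repair defect were exposed to test compounds. Growth inhibition was measured relative to vehicle-treated controls.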

[8] = NCI Yeast Anticancer Drug Screen. Data for the CLN2oe strain (AID 163);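 note: 0% = growth of vehicle-only control cultures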; details: S. cerevisiae CLN2oe strain, active compounds read high
In short: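 Yeast cells carrying a defined cell-cycle control alteration were exposed to test compounds. Growth inhibition was scored against vehicle-treated control cultures.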

[9] = NCI Yeast Anticancer Drug Screen. Data for the cln2 rad14 strain (AID 165);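 note: 0% = growth equal to vehicle treated cultures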; details: S. cerevisiae cln2 rad14 strain, active compounds read high
In short: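 Yeast carrying cln2 and rad14 alterations (cell cycle control and DNA damage repair) were exposed to compounds. Growth inhibition was measured against vehicle-treated controls.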

[10] = NCI Yeast Anticancer Drug Screen. Data for the bub3 strain (AID 167); details: S. cerevisiae bub3 mutant strain, active compounds read high
In short: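 Readout: yeast growth inhibition, expressed relative to vehicle-only wells. The test organism is a mutant strain from a panel with lesions in DNA repair or checkpoint genes.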

[11] = NCI Yeast Anticancer Drug Screen. Data for the wt2 strain (AID 169);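 note: 0% = growth of vehicle-treated yeast cultures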; details: S. cerevisiae wt2 strain growth inhibition, active compounds read high
In short: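 Yeast cells were exposed to test compounds, and growth inhibition was measured relative to vehicle-treated controls.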

[12] = NCI Yeast Anticancer Drug Screen. Data for the mlh1 strain (AID 171);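 note: 0% = growth of vehicle-treated control cultures of the same strain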; details: S. cerevisiae mlh1 strain growth inhibition, active compounds read high
In short: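 Yeast carrying a defined genetic alteration in DNA damage repair or cell cycle control were exposed to test compounds. Growth inhibition was measured relative to vehicle-treated controls.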

[13] = NCI Yeast Anticancer Drug Screen. Data for the sgs1 strain (AID 173);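 note: 0% = growth of vehicle-only control cultures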; details: S. cerevisiae sgs1 mutant, active compounds read high
In short: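 Yeast mutant strains carrying defined defects in DNA damage repair or cell cycle control were exposed to test compounds. Growth inhibition was scored against vehicle-treated controls.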

[14] = NCI Yeast Anticancer Drug Screen. Data for the mlh1 rad18 strain (AID 175); details: S. cerevisiae mlh1 rad18 strain growth inhibition, active compounds read high
In short: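 Growth inhibition of the yeast strain was measured after compound exposure and expressed relative to vehicle-treated controls. The strain carries defined defects in DNA damage repair.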

[15] = NCI Yeast Anticancer Drug Screen. Data for the rad18 strain (AID 177); details: S. cerevisiae rad18 mutant growth inhibition, active compounds read high
In short: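 Yeast carrying a defined DNA damage repair alteration were exposed to compounds. Growth inhibition was expressed relative to vehicle-treated controls.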

[16] = at 5.0 µM (retest, dose inferred, filed as 0.5)
[17] = at 50.0 µM (retest, dose inferred, filed as 5.0)

Measured: growth inhibition

COc1ccc(/C=C2\SC(=S)N(C=C3C(=O)NC(=S)NC3=O)C2=O)cc1OC
inactive: [1]; at 1.2 µM 12% | [1]; at 3.7 µM 15% | [1]; at 11.0 µM 47% | [2]; at 1.2 µM 4% | [2]; at 3.7 µM 6% | [2]; at 11.0 µM 25% | [3]; at 1.2 µM 0% | [3]; at 3.7 µM 7% | [3]; at 11.0 µM 37% | [3]; at 33.0 µM 56% | [3]; at 100.0 µM 59% | [4]; at 1.2 µM 3% | [4]; at 3.7 µM 3% | [4]; [16] -2% | [4]; at 11.0 µM 37% | [4]; [17] 65% | [4]; at 50.0 µM 49.8% | [5]; at 1.2 µM 10% | [5]; at 3.7 µM 14% | [5]; [16] -16% | [5]; at 11.0 µM 58% | [6]; at 1.2 µM 6% | [6]; at 3.7 µM 15% | [6]; at 11.0 µM 52% | [7]; [16] -6% | [8]; at 1.2 µM -11% | [8]; at 3.7 µM -1% | [8]; at 11.0 µM 39% | [9]; [16] -25% | [9]; [17] 33% | [9]; at 50.0 µM 37.6% | [10]; at 1.2 µM 6% | [10]; at 3.7 µM 8% | [10]; [16] 3% | [10]; at 11.0 µM 33% | [10]; at 33.0 µM 60% | [10]; [17] -1% | [10]; at 50.0 µM 44.3% | [10]; at 100.0 µM 59% | [11]; at 1.2 µM 1% | [11]; at 3.7 µM 7% | [11]; at 11.0 µM 52% | [12]; at 1.2 µM 0% | [12]; at 3.7 µM 10% | [12]; at 11.0 µM 51% | [13]; at 1.2 µM 11% | [13]; at 3.7 µM 29% | [13]; at 11.0 µM 61% | [14]; [16] 7% | [14]; [17] 69% | [14]; at 50.0 µM 68.3% | [15]; at 1.2 µM 16% | [15]; at 3.7 µM 34% | [15]; at 11.0 µM 60%
active: [1]; at 33.0 µM 83% | [1]; at 100.0 µM 89% | [2]; at 33.0 µM 79% | [2]; at 100.0 µM 94% | [4]; at 33.0 µM 80% | [4]; at 100.0 µM 88% | [5]; at 33.0 µM 91% | [5]; [17] 75% | [5]; at 50.0 µM 77.8% | [5]; at 100.0 µM 93% | [6]; at 33.0 µM 85% | [6]; at 100.0 µM 92% | [7]; [17] 76% | [7]; at 50.0 µM 85.8% | [8]; at 33.0 µM 85% | [8]; at 100.0 µM 90% | [11]; at 33.0 µM 92% | [11]; at 100.0 µM 95% | [12]; at 33.0 µM 89% | [12]; at 100.0 µM 89% | [13]; at 33.0 µM 94% | [13]; at 100.0 µM 93% | [15]; at 33.0 µM 82% | [15]; at 100.0 µM 89%
